# According to PubChem BioAssay (NCATS):
# Results filed as inconclusive are left out. A call without a number means that no potency is given here. Active and inactive are the calls of the source. The call rests on the fitted dose curve.
# Experiment: Natriuretic polypeptide receptor (hNpr1) antagonism - Pilot counterscreen GloSensor control cell line (AID 1347045)
# Conditions: HEK293 cGMP GloSensor cells, SNP-stimulated luminescence, 20 min; series mostly up to 38.3 µM
# How it was run: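 HEK293 cGMP GloSensor cells preloaded 2 h with 2% GloSensor reagent, then compound 30 min before baseline luminescence read. Stimulated with 50 uM sodium nitroprusside, 20 min at room temperature, then read again; counterscreen for Npr1 antagonism.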
# Potency means the concentration at half of the fitted maximal effect.
row,Compound,Potency
1,CC(C)(Oc1ccc(C2CC2(Cl)Cl)cc1)C(=O)O (configuration not stated),inactive
2,O=C1N(c2ccccc2)c2ccccc2C1(Cc1ccncc1)Cc1ccncc1,inactive
3,CN(C)c1nc(N(C)C)nc(N(C)C)n1,inactive
4,CN1CCN2c3ccccc3Cc3ccccc3C2C1 (configuration not stated),inactive
5,Fc1ccc([C@@H]2CCNC[C@H]2COc2ccc3c(c2)OCO3)cc1,inactive
6,Cn1cnc2c1c(=O)[nH]c(=O)n2C,inactive
7,O=C1c2c(O)ccc(O)c2C(=O)c2c(NCCNCCO)ccc(NCCNCCO)c21,10.4 µM (active)
8,O=C(c1ccc(OCCN2CCCCC2)cc1)c1c(-c2ccc(O)cc2)sc2cc(O)ccc12,inactive
9,Nc1ccn([C@H]2CC[C@@H](CO)O2)c(=O)n1,inactive
10,CC(C)NCC(O)COc1ccc(CCOCC2CC2)cc1 (configuration not stated),inactive
11,O=C(c1ccc(F)cc1)C1CCN(CCn2c(=O)[nH]c3ccccc3c2=O)CC1,inactive
12,O=c1c(-c2ccc(O)cc2)coc2cc(O)cc(O)c12,inactive
